# High-throughput results: PubChem BioAssay, Buhrlage Lab, Dana-Farber Cancer Institute and Novartis Institutes for BioMedical Research (Cambridge, Mass)
# USP30 inh – inhibitors of human USP30 deubiquitinase; inhibition, % at 25 µM; purified USP30, Ub-rhodamine cleavage fluorescence; 47,000 compounds, 5.3% hits; Q70CQ3; AID 1645860
# USP8 inh – inhibitors of human USP8 deubiquitinase; AID 1645853; purified USP8, Ub-rhodamine cleavage fluorescence, 30 min; inhibition, % at 20 µM; 47,000 compounds, 4.2% hits; P40818
# USP17 block – blocks human USP17 ubiquitin-rhodamine cleavage; A8MUK1; purified USP17, Ub-rhodamine cleavage fluorescence, 3 h; inhibition, % at 50 µM; 47,000 compounds, 6.5% hits; AID 1645855
# USP10 block – blocks human USP10 ubiquitin-rhodamine cleavage | Q14694 | AID 1645856 | purified USP10, Ub-rhodamine fluorescence, 60 min | 47,000 compounds, 1.1% hits | inhibition, % at 20 µM
# USP28 block – blocks human USP28 ubiquitin-rhodamine cleavage; Q96RU2; purified USP28, Ub-rhodamine cleavage fluorescence, 30 min; inhibition, % at 25 µM; 47,000 compounds, 3% hits; AID 1645857
# Active calls of the source: *; / = no result given. Sampled rows, rich in hits. Any-hit rate of the full collection: about 13%. Cut-off read from the data, not from the text of the source: active = inhibition above about 30%; inactive = the rest.
SMILES,USP30 inh,USP8 inh,USP17 block,USP10 block,USP28 block
O=C(O)c1ccc(Cl)c(-c2ccc(CNCC(O)c3ccccc3)o2)c1 (stereo not drawn),/,-2,-27,5,/
COCCCn1c(C(=O)Nc2ccccc2OC)cc2c(=O)n3ccccc3nc21,35*,-4,77*,4,7
Cc1ccc(S(=O)(=O)c2cnc(SCC(=O)Nc3ccc(Cl)cc3)nc2N)cc1C,39*,23,80*,5,48*
O=C1CC(c2ccco2)Cc2nc(NCc3ccco3)ncc21 (stereo not drawn),-113,-4,34*,6,-16
Cc1sc(NCc2ccccc2)nc1-c1ccccc1,1,-14,-7,9,40*
COc1ccccc1NC(=O)C1=C(C)Nc2nnnn2C1c1ccc(C)o1 (stereo not drawn),-80,-17,-31,0,-15
COc1ccccc1CNc1nc(-c2nnc(-c3ccccc3)o2)nc2ccccc12,44*,36*,38*,7,3
CC(C)Cc1cc(-c2nnc3sc(-c4ccco4)nn23)n[nH]1,-3,35*,73*,10,39*
CN1c2ccccc2C(=O)NC12CCN(C(=O)NCc1cccc(F)c1)CC2,-6,-5,-8,-2,-6
CNC(=O)CC1NC(=O)c2csc(n2)-c2ccc(-c3nc(C4=NC(C(=O)N5CCCC5C(N)=O)CO4)cs3)nc2-c2csc(n2)-c2csc(n2)C(C(O)c2ccccc2)NC(=O)CNC(=O)c2nc(sc2COC)C(C(C)C)NC(=O)c2nc1sc2C (stereo not drawn),6,6,75*,-2,42*
O=C(O)c1ccc(C2Cc3c([nH]c(=O)[nH]c3=O)O2)cc1 (stereo not drawn),75*,-53,24,2,78*
COCCNc1ncnc2c1oc1nc(CC(C)C)c3c(c12)CCC3,44*,7,-14,-5,10
CC(Oc1ccc(Cl)cc1)C(=O)OCC(=O)Nc1ccc2[nH]c(=O)[nH]c2c1 (stereo not drawn),-17,-75,23,-5,6
COc1ccc(NC(=O)Cn2c(=O)n(CCCC(=O)NCCc3ccc(OC)c(OC)c3)c(=O)c3ccccc32)cc1Cl,13,9,28,23,0
COc1ccc(CNc2ccc(-c3ccccc3)nn2)cc1,18,3,37*,8,11
Cc1cc(NC(=O)Cn2c(=O)n(CCc3ccccc3)c(=O)c3ccccc32)n[nH]1,6,10,25,8,0
Cc1noc(C)c1CC(=O)N1CCC(Nc2cccnc2)C1 (stereo not drawn),-87,-56,-17,-3,-25
COc1ccc(O)c(C(=O)c2cc(C#N)c(=O)n(-c3ccccc3C)c2)c1,-77,-20,3,-6,-16
Cc1cc(=O)n2[nH]c(Cc3ccccc3)c(-c3ccccc3)c2n1,15,10,14,15,13
CCc1ccc(-c2nc(SCC(=O)c3c(N)n(C4CC4)c(=O)[nH]c3=O)n[nH]2)cc1,-242,36*,44*,-9,-59
COc1cccc(-c2nc(C(N)=O)c3[nH]c(=O)n(-c4cccc(Cl)c4)c3n2)c1OC,-110,-12,51*,-8,-17
Cc1ccc(NC(=O)Cn2nc3cnc4ccccc4n3c2=O)cc1,-160,0,-92,-4,-60
CC(=O)c1ccc(NC(=O)C2CC(=O)Nc3nc(SCc4ccccc4)nn32)cc1 (stereo not drawn),4,15,-2,30*,7
CN(C)C(CNC(=O)c1ccc2ccccc2n1)c1ccccc1 (stereo not drawn),-7,0,0,-1,-6
COc1ccc(-c2nc(Cn3nnc(C(=O)Nc4ccc(C)cc4C)c3N)c(C)o2)cc1,57*,25,29,-7,7
SMILES,USP30 inh,USP8 inh,USP17 block,USP10 block,USP28 block
COc1ccccc1Nc1c(-c2nc(C)no2)cnc2nc(C)ccc12,-11,-9,-16,-5,-1
Cc1ccc(NC(=O)c2cc(=O)c3ccccc3o2)cc1S(=O)(=O)N1CCOCC1,35*,-13,7,10,21
COc1ccc(C(=O)NC(Cc2ccccc2)c2nc3ccccc3[nH]2)c(OC)c1 (stereo not drawn),1,95*,71*,18,28
Cc1c(C(=O)Nc2cccc(C(F)(F)F)c2)cnn1-c1ccccn1,24,3,55*,0,14
COc1ccc(NC(=O)c2cnc(N3CCOCC3)nc2C)cc1,2,7,7,1,4
N#Cc1c2c(c3nncn3c1N1CCCC1)CN(Cc1ccccc1)CC2,-407,-76,-102,-5,-119
Cc1ccc(-n2c(-c3cccs3)cn3c4c(=O)n(C)c(=O)n(C)c4nc23)cc1,-2,6,36*,7,-4
CCN1CCC2(CC1)NC(=O)N(C1CCCN(C(=O)Cc3cccc(C)c3)C1)C2=O (stereo not drawn),26,23,17,1,9
